Results with a measured potency or affinity are listed apart. Calls of active or inactive are those of the source.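 The calls were made as follows: active = polarization signal falls with dose and the fitted half-maximal concentration is at or below ten times the sample's top valid dose; inconclusive = flat curve at 30 to 70% inhibition, or poor fit; inactive = signal rises, flat within 30%, or potency beyond limit.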

The experiment has as its target Golgi-associated PDZ and coiled-coil motif-containing protein (Homo sapiens) (UniProt Q9HD26). The experiment in a line: CAL PDZ peptide-binding inhibitors, dose response, biochemical, fluorescence polarization, Cerulean-tagged CAL PDZ, cherry-picks (AID 504773). Conditions: 1 h; series mostly up to 50 µM.
Regarding `CCCCN(CCCC)CCNC(=O)c1ccc2nc(-c3ccccc3NC(C)=O)c(=O)[nH]c2c1`, the molecule was classed as inactive.

As to `COc1ccccc1Oc1coc2cc(OC(=O)N3CCOCC3)ccc2c1=O`, the call was inactive.

Take `COc1ccc(S(=O)(=O)N2CC(=O)Nc3ccccc32)cc1F`: the molecule was classed as inactive.

Turning to `C/C(=N\NC(=O)c1cc(-c2ccc(C)s2)nc2ccccc12)c1cccnc1`, the molecule was classed as inactive.

`CN1CC(=O)N(CC(=O)Nc2ccc(Br)cc2F)C1=O`: the outcome was inactive.

Turning to `Cc1nn(C)cc1CN(C)C(=O)c1nn2c(c1Br)NC(c1cccs1)CC2C(F)(F)F` (stereo unspecified), the call was inactive.

As for `Cc1cc(NC(=O)CSc2nnc(-c3ccccc3)c(-c3ccccc3)n2)no1`, the molecule was called inactive.

As to `NC(=O)c1cc2ccccc2o/c1=N\NC(=O)c1ccncc1`, the molecule was called inactive.

In the case of `O=[N+]([O-])c1ccc(N/N=C/c2cccnc2)cc1`, the outcome was inactive.

As for `COc1ccc(OC)c(NC(=O)c2ccc(OC3CSC3)cc2)c1`, the result was inactive.

With `COc1ccc(NC(=O)c2ccc3c(c2)NC(=O)CO3)cc1OC`, the call was inactive.

For `Cc1cc(C)c(OCC(=O)OC(C)C(=O)NC2CC2)c(C)c1` (stereo unspecified), the molecule was called inactive.

As for `O=C(Nc1nc2ccccc2[nH]1)c1cc2ccccc2o1`, the outcome was inactive.

Regarding `OCC1(CCOc2ccccc2)CCN(CCCn2cccn2)CC1`, the call was inactive.

On to `Cc1ccc2nc(-c3cccc(Br)c3)cc(C(=O)NC3=NCCS3)c2c1`, for which the outcome was inactive.

As to `Cc1nn(C)c(C)c1S(=O)(=O)N1CCC(CO)(CC2CCCCO2)CC1` (stereo unspecified), the molecule was classed as inactive.

Regarding `Cc1ccccc1S(=O)(=O)NC(=NCc1ccc(F)cc1)c1ccccc1`, the outcome was inactive.

Regarding `CC1=C(C#N)C(=O)NC(=O)/C1=C\c1ccc(-c2cc(C)c(C)cc2[N+](=O)[O-])o1`, the molecule was called inactive.

For the molecule `CCCc1cc2c(cc1NC(=O)c1ccco1)OCO2`, the result was inactive.

Consider `CCOC(=O)c1c(CN2CCOCC2)oc2ccc(OC(C)=O)cc12`, for which the molecule was classed as inactive.

As for `CCCCNC(=O)c1ccc(-n2c(=S)[nH]c3ccccc3c2=O)cc1`, the molecule was classed as inactive.

Regarding `CCOCCCNC(=O)c1ccc2c(=O)n(Cc3ccc4c(c3)OCO4)c(=S)[nH]c2c1`, the call was inactive.

On to `CSc1cccc(NC(=O)N2CCCC(CNS(=O)(=O)Cc3ccccc3)C2)c1` (stereo unspecified), for which the outcome was inactive.

With `Oc1ccc(C=Nc2cccc3ccccc23)c(O)c1`, the call was inactive.

As for `Cc1ccnc(SCC(=O)N2CCC(C(N)=O)CC2)n1`, the result was inactive.

Take `CCC(=O)c1cn(CC(=O)Nc2cccc(C)c2C)c2ccccc12`: the molecule was classed as inactive.

Take `COc1ccc(CC(=O)N2CCC(CCC(=O)Nc3ccccc3)CC2)cc1`: the outcome was inactive.

On to `FC(F)(F)c1cc(-c2cccs2)nc2ncnn12`, for which the result was inactive.

As for `CCCCN1CC(O)=C(c2nc(-c3ccc(Cl)cc3)cs2)C1=N`, the molecule was classed as inactive.

For `Cc1c(C(=O)OCC(=O)NC(=O)NC2CCCCC2)cccc1[N+](=O)[O-]`, the call was inactive.

`O=C(N/N=C/c1ccc(OCc2ccccc2)cc1)c1ccc(O)cc1`: the call was inactive.

`CN(C)/N=C1\CCS(=O)(=O)c2sccc21`: the call was inactive.

As for `Cc1ccc(NC(=O)N2CCCC2C(=O)NCC2CCCO2)cc1` (stereo unspecified), the result was inactive.

In the case of `COCCN(Cc1nc(C(c2ccccc2)c2ccccc2)no1)C(C)C`, the call was inactive.

Consider `CN(C)c1ccc(P(=O)(OC2CCCCC2)C(O)c2cccnc2)cc1` (stereo unspecified), for which the outcome was inactive.

On to `CCOC(=O)N1CCN(Cc2nc3c(c(=O)n(C)c(=O)n3C)n2Cc2cccc(C)c2)CC1`, for which the outcome was inactive.

These data come from PubChem BioAssay AID504773 (Broad Institute, 2011).
